Data on 4 compounds can be found in PubChem BioAssay (EPA / NIEHS).

The structures appear in SMILES notation. Calls of active or inactive are those of the source. The calls were made as follows: active = hit-call score of the fitted dose curve at least 0.9, where 1 is the maximum; inactive = score below 0.9.

For orientation: AC50 means the concentration giving half of the maximal activity seen.

Common to all, as to details: mRNA level, 48 h; actives raise or lower the signal
Read-out in experiment [1]: Bcl-2 (BAD) gene, BAD (gene 572)
In words: LTEA_HepaRG_BAD: Life Technologies and Expression Analysis (LTEA) Assay for Bcl-2 (BAD) gene using HepaRG (AID 2283469). In outline:
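Activity values reflect up- or down-regulation of BAD mRNA in human HepaRG hepatic cells treated 48 h in serum-free medium, with eight-point half-log dosing capped at 100 uM and 0.5% DMSO vehicle.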

Read-out in experiment [2]: Bcl-2 (BAX) gene, BAX (gene 581)
Put plainly: LTEA_HepaRG_BAX: Life Technologies and Expression Analysis (LTEA) Assay for Bcl-2 (BAX) gene using HepaRG (AID 2283470). The essentials:
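Cells were thawed, plated for 48 h, moved to serum-free induction medium and dosed for 48 h (highest concentration 100 uM, half-log steps, 0.5% DMSO). Total RNA was then analysed for BAX expression by qRT-PCR.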

Read-out in experiment [3]: adenosine kinase (ADK) gene, ADK (gene 132)
Put plainly: LTEA_HepaRG_ADK: Life Technologies and Expression Analysis (LTEA) Assay for adenosine kinase (ADK) gene using HepaRG (AID 2283471). In outline:
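ADK expression quantified by qRT-PCR, normalised to three housekeeping genes, after 48 h exposure of HepaRG cells to eight concentrations (top 100 uM, half-log steps, duplicate, 0.5% DMSO). Up- or down-regulation fitted relative to vehicle.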

Read-out in experiment [4]: Alpha-fetoprotein (AFP) gene, AFP (gene 174)
Put plainly: LTEA_HepaRG_AFP: Life Technologies and Expression Analysis (LTEA) Assay for Alpha-fetoprotein (AFP) gene using HepaRG (AID 2283472). In outline:
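Chemicals were tested on differentiated HepaRG cells for 48 hours at eight concentrations up to 100 uM, with 0.5% DMSO as vehicle. AFP expression was then quantified by qRT-PCR and analyzed for gain or loss relative to DMSO.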

Read-out in a further experiment: BCL2L11 (gene 10018)
In words: LTEA_HepaRG_BCL2L11: Life Technologies and Expression Analysis (LTEA) Assay for Bcl-2 (BCL2L11) gene using HepaRG (AID 2283473). The essentials: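 HepaRG, 48 h exposure, 8-pt half-log series from 100 uM in 0.5% DMSO, duplicates; qRT-PCR (Fluidigm TaqMan) for BCL2L11, housekeeping-normalized; bidirectional curve fit relative to DMSO baseline.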

Read-out in experiment [5]: Apolipoprotein A-V (APOA5) gene, APOA5 (gene 116519)
In words: LTEA_HepaRG_APOA5: Life Technologies and Expression Analysis (LTEA) Assay for Apolipoprotein A-V (APOA5) gene using HepaRG (AID 2283474). The essentials: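 HepaRG, 48 h chemical exposure in serum-free induction medium, 8-pt half-log series (top 100 uM), 0.5% DMSO vehicle, duplicates. Readout: APOA5 mRNA by qRT-PCR, housekeeping-normalized; bidirectional fit vs DMSO baseline.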

Read-out in experiment [6]: Apoptosis regulator Bcl-2 (Homo sapiens) (UniProt P10415)
In words: LTEA_HepaRG_BCL2: Life Technologies and Expression Analysis (LTEA) Assay for Bcl-2 gene using HepaRG (AID 2283475). The essentials: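 Plated human HepaRG cells are exposed to test chemicals for 48 h across eight concentrations from 100 uM downward in half-log steps (0.5% DMSO). BCL2 expression is then measured by qRT-PCR with housekeeping normalisation and fitted bidirectionally against vehicle.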

Read-out in experiment [7]: Bcl-2 (BID) gene, BID (gene 637)
In words: LTEA_HepaRG_BID: Life Technologies and Expression Analysis (LTEA) Assay for Bcl-2 (BID) gene using HepaRG (AID 2283476). The essentials: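 Cells are plated, cultured 48 h, switched to serum-free induction medium, then dosed 48 h (100 uM top, half-log steps, 0.5% DMSO). RNA is isolated and BID expression read by qRT-PCR.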

Read-out in a further experiment: Caspase-3 (Homo sapiens) (UniProt P42574)
Put plainly: LTEA_HepaRG_CASP3: Life Technologies and Expression Analysis (LTEA) Assay for cysteine-aspartic acid protease (CASP3) using HepaRG (AID 2283477). The essentials: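 HepaRG, 48 h exposure, 8 conc. (top 100 uM, half-log steps, duplicate), 0.5% DMSO vehicle; qRT-PCR of CASP3 transcript, housekeeping-normalised (ACTB/GAPDH/POLR2A); bidirectional curve fit vs DMSO baseline.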

Read-out in experiment [8]: Cytochrome P450 (CYP24A1), CYP24A1 (gene 1591)
Put plainly: LTEA_HepaRG_CYP24A1: Life Technologies and Expression Analysis (LTEA) Assay for Cytochrome P450 (CYP24A1) using HepaRG (AID 2283478). The essentials: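 qRT-PCR read-out: CYP24A1 transcript levels normalized to three housekeeping genes, bidirectional curve fits against 0.5% DMSO baseline. Human HepaRG cells treated 48 h with chemicals at eight concentrations from 100 uM in half-log steps.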

Read-out in experiment [9]: Cytochrome P450 (CYP1A2), CYP1A2 (gene 1544)
In words: LTEA_HepaRG_CYP1A2: Life Technologies and Expression Analysis (LTEA) Assay for Cytochrome P450 (CYP1A2) using HepaRG (AID 2283479). In outline:
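HepaRG, 48 h exposure, top 100 uM, half-log 8-pt, 0.5% DMSO vehicle, duplicates. Readout: TaqMan qRT-PCR of CYP1A2 mRNA, housekeeping-normalized (ACTB/GAPDH/POLR2A). Gain/loss fit relative to DMSO baseline.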

Read-out in experiment [10]: Cytochrome P450 2C19 (Homo sapiens) (UniProt P33261)
In words: LTEA_HepaRG_CYP2C19: Life Technologies and Expression Analysis (LTEA) Assay for CYP2C19 using HepaRG (AID 2283482). The essentials:
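HepaRG, 48 h chemical exposure, 8-pt half-log series from 100 uM in 0.5% DMSO, duplicates. Readout: CYP2C19 mRNA by TaqMan qRT-PCR, housekeeping-normalized. Bidirectional fit vs DMSO baseline; phenobarbital 1mM as induction control.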

Read-out in a further experiment: CYP2C8 (gene 1558)
Put plainly: LTEA_HepaRG_CYP2C8: Life Technologies and Expression Analysis (LTEA) Assay for CYP2C8 using HepaRG (AID 2283483). The essentials: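 This is a transcriptional endpoint in HepaRG cultures: 48 h exposure, highest concentration 100 uM. CYP2C8 mRNA is quantified by TaqMan qRT-PCR.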

Read-out in a further experiment: CYP2C9 (gene 1559)
Put plainly: LTEA_HepaRG_CYP2C9: Life Technologies and Expression Analysis (LTEA) Assay for CYP2C9 using HepaRG (AID 2283484). In outline:
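Eight-point concentration-response (highest 100 uM, half-log dilutions) in HepaRG cells for 48 h; CYP2C9 expression by qRT-PCR normalized to ACTB, GAPDH, POLR2A. Bidirectional fit, DMSO baseline.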

Read-out in the next experiment: CYP2E1 (gene 1571)
Put plainly: LTEA_HepaRG_CYP2E1: Life Technologies and Expression Analysis (LTEA) Assay for CYP2E1 using HepaRG (AID 2283485). In outline:
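Readout is qRT-PCR of CYP2E1 mRNA, normalized to three housekeeping genes and fitted bidirectionally against 0.5% DMSO. HepaRG cells were dosed 48 h at eight concentrations, highest 100 uM with half-log dilutions.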

Read-out in the next experiment: CYP4A11 (gene 1579)
In words: LTEA_HepaRG_CYP4A11: Life Technologies and Expression Analysis (LTEA) Assay for CYP4A11 using HepaRG (AID 2283486). In outline:
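CYP4A11 transcript levels were quantified by TaqMan qRT-PCR after HepaRG human liver cells were treated for 48 hours with test chemicals (top 100 uM, half-log dilutions, 0.5% DMSO). Gain or loss of signal was fitted relative to DMSO.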

Read-out in experiment [11]: Cytochrome P450 3A4 (Homo sapiens) (UniProt P08684)
In words: LTEA_HepaRG_CYP3A4: Life Technologies and Expression Analysis (LTEA) Assay for CYP3A4 using HepaRG (AID 2283487). The essentials:
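Differentiated HepaRG cells, plated 48 h, then dosed 48 h in serum-free induction medium with 0.5% DMSO, 8 half-log concentrations up to 100 uM, duplicate. CYP3A4 mRNA by qRT-PCR, normalized to ACTB/GAPDH/POLR2A; bidirectional fit versus DMSO.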

Read-out in experiment [12]: DNA damage-inducible transcript 3 (DDIT3), DDIT3 (gene 1649)
In words: LTEA_HepaRG_DDIT3: Life Technologies and Expression Analysis (LTEA) Assay for DNA damage-inducible transcript 3 (DDIT3) using HepaRG (AID 2283488). In outline:
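Cells are human HepaRG liver cells treated for 48 h with eight half-log concentrations up to 100 uM in 0.5% DMSO. Transcript levels come from qRT-PCR normalized to three housekeeping genes, with activity fitted in both directions relative to vehicle.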

Read-out in experiment [13]: cysteine-aspartic acid protease (CASP8), CASP8 (gene 841)
Put plainly: LTEA_HepaRG_CASP8: Life Technologies and Expression Analysis (LTEA) Assay for cysteine-aspartic acid protease (CASP8) using HepaRG (AID 2283480). In outline:
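Concentration-response in duplicate up to 100 uM (half-log steps, 0.5% DMSO) on differentiated HepaRG cultures for 48 h. Expression change of CASP8 mRNA is determined by TaqMan qRT-PCR with housekeeping-gene normalization.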

Read-out in experiment [14]: Cytochrome P450 (CYP2B6), CYP2B6 (gene 1555)
Put plainly: LTEA_HepaRG_CYP2B6: Life Technologies and Expression Analysis (LTEA) Assay for Cytochrome P450 (CYP2B6) using HepaRG (AID 2283481). The essentials:
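Read-out is CYP2B6 mRNA by TaqMan qRT-PCR, normalized to three housekeeping genes and fitted bidirectionally against 0.5% DMSO baseline. Human HepaRG cells received test chemicals for 48 h, top concentration 100 uM, half-log dilutions.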

Sequence of Cytochrome P450 3A4 (Homo sapiens) (P08684 whole entry, looked up): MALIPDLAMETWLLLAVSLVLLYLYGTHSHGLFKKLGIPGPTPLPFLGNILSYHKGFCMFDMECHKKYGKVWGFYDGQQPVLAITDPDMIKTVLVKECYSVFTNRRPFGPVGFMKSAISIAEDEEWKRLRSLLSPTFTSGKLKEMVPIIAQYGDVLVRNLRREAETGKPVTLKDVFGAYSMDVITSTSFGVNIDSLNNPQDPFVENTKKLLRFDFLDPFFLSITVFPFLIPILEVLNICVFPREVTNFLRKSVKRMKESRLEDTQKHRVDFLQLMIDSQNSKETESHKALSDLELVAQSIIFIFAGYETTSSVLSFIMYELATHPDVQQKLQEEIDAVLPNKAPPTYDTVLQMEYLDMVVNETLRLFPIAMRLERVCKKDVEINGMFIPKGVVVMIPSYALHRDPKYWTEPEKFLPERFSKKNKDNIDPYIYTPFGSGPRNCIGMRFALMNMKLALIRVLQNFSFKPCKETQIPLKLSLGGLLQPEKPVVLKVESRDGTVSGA
Sequence of Apoptosis regulator Bcl-2 (Homo sapiens) (P10415 whole entry, looked up): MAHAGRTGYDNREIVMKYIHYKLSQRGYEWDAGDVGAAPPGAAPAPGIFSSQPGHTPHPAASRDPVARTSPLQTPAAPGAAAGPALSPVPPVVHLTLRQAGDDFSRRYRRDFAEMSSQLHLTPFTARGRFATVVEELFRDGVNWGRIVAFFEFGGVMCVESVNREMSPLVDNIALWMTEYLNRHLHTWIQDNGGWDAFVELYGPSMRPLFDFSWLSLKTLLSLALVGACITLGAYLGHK
Sequence of Caspase-3 (Homo sapiens) (P42574 whole entry, looked up): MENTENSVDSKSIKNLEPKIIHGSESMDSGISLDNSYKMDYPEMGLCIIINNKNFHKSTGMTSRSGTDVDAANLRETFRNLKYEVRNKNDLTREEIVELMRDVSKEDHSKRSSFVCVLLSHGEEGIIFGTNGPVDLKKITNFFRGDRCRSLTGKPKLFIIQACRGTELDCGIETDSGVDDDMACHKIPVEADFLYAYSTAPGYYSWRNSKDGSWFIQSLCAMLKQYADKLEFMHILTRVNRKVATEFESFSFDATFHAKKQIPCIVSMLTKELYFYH
Sequence of Cytochrome P450 2C19 (Homo sapiens) (P33261 whole entry, looked up): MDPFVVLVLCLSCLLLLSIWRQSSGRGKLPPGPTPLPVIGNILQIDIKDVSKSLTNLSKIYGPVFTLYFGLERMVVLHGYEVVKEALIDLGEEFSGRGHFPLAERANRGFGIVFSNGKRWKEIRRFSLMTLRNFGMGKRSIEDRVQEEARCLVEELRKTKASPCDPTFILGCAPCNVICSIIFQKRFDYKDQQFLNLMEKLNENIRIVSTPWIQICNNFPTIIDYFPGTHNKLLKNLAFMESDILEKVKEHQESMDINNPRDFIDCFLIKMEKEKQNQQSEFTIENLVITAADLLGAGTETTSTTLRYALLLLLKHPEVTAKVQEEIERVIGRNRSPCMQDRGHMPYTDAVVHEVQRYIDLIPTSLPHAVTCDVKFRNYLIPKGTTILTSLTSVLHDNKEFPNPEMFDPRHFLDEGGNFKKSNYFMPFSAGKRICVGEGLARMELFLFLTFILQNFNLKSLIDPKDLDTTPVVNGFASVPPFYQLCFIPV

Regarding `Cc1cc(NC(=O)C(=O)O)cc(C)c1Oc1ccc(O)c2c1CCC2`, the outcome (in experiment [1]; in [2]; in experiment [3]; with BCL2L11 (gene 10018); in [5]; in experiment [6]) was inactive. The outcome (in experiment [7]; with Caspase-3 (Homo sapiens); in experiment [8]; with CYP2C8 (gene 1558); in the experiment with CYP2C9 (gene 1559); in experiment [12]) was inactive. The AC50 was 9920 nM (active) in experiment [4]; 2.28 nM (active) in [9]; 618 nM (active) in experiment [10]; 1200 nM (active) with CYP2E1 (gene 1571); 5.89 nM (active) with CYP4A11 (gene 1579); 13800 nM (active) in experiment [11].

In the case of `CCCCCCCCCCO`, the call (in experiment [1]; in [2]; in experiment [3]; in experiment [4]; in the experiment with BCL2L11 (gene 10018); in experiment [5]) was inactive. Moreover, the call (in experiment [6]; in [7]; with Caspase-3 (Homo sapiens); in [8]; in experiment [9]; in experiment [10]) was inactive. The compound was called inactive (in the experiment with CYP2C8 (gene 1558); in the experiment with CYP2C9 (gene 1559); in the experiment with CYP2E1 (gene 1571); with CYP4A11 (gene 1579); in experiment [11]; in experiment [12]).

Regarding `CCCCCCCCCCCCCO`, the compound was classed as inactive in experiment [1], in experiment [2], in [3], in experiment [4], in experiment [5] and in experiment [6]. In addition, the outcome (in experiment [7]; with Caspase-3 (Homo sapiens); in [8]; in experiment [9]; in experiment [13]; in experiment [14]) was inactive. Further, the call (in experiment [10]; in the experiment with CYP2C8 (gene 1558); in the experiment with CYP2C9 (gene 1559); with CYP2E1 (gene 1571); with CYP4A11 (gene 1579); in experiment [11]) was inactive. In addition, in [12], the compound was called inactive.

Take `CC1(C)CC(N=C=O)CC(C)(CN=C=O)C1` (configuration not stated): the compound was called inactive in experiment [1], in experiment [2], in experiment [3], in experiment [4], in experiment [5] and in experiment [6]. The outcome (in [7]; with Caspase-3 (Homo sapiens); in experiment [8]; in experiment [9]; in experiment [10]; with CYP2C8 (gene 1558)) was inactive. The outcome (with CYP2C9 (gene 1559); in the experiment with CYP4A11 (gene 1579); in [11]; in experiment [12]) was inactive. Further, the AC50 with CYP2E1 (gene 1571) is 24000 nM (active).
